From PubChem BioAssay (Tox21) come the findings set out here.

A number with no mark means an inactive call. Results filed as inconclusive are left out. The source made the active and inactive calls. Unless noted, the call rests on the fitted dose curve; in most records, active means well fitted curve in the direction sought with a large enough effect in the repeat runs; inconclusive means weak or mixed curves; inactive means no such curve, though single readings can be large; an effect the other way counts as inactive or inconclusive.

Experiment [1] in a line: qHTS assay to identify small molecule antagonists of the androgen receptor (AR) signaling pathway using the MDA cell line in the presence of 0.5 nM R1881 - cell viability counter screen (AID 1259242). Further: nearly all actives have a fitted effect of over 45% in size. Further: potency means the concentration at half of the fitted maximal effect. In outline:
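Live-cell protease fluorescence, CellTiter-Fluor, 30 min at 37C. Cells: MDA-kb2, 3,000/well, preincubated 5 hr. Compounds plus 0.5 nM R1881 final, 16 hr, 37C, 0% CO2.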
In general terms: In qHTS, concentration-response curves come from the screen itself.

For experiment [2], the target named is Androgen receptor (Homo sapiens) (UniProt P10275). As to the kind of experiment: qHTS assay to identify small molecule antagonists of the androgen receptor (AR) signaling pathway using the MDA cell line in the presence of 0.5 nM R1881 (AID 1259243). Further: nearly all actives have a fitted effect of over 50% in size. Further: potency means the concentration at half of the fitted maximal effect. In short, it runs like this: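 MDA-kb2, MMTV-luc (AR/GR elements); 3,000 cells/well; cpd + 0.5 nM R1881 final; 16 hr 37C, 0% CO2; ONE-Glo 30 min RT; luminescence.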

Experiment [3] concerns the target Estrogen receptor (Homo sapiens) (UniProt P03372). As to the kind of experiment: qHTS assay to identify small molecule antagonists of the estrogen receptor alpha (ER-alpha) signaling pathway using the BG1 cell line in the presence of 0.1 nM 17-beta-estradiol (AID 1259244). Further: nearly all actives have a fitted effect of over 50% in size. Further: potency means the concentration at half of the fitted maximal effect. In short, it runs like this: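 Luminescence after ONE-Glo (30 min, room temperature) measured ERE-luciferase activity in VM7Luc4E2 cells treated 22 h with compound and 0.1 nM final 17beta-estradiol as stimulator.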

A short description of experiment [4]: qHTS assay to identify small molecule HDAC inhibitors (AID 1259364). Further: potency means the concentration at half of the fitted maximal effect.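 Further: wild-type HCT-116 cells with endogenous class I/II HDAC activity; nearly all actives have a fitted effect of over 45% in size.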 In short, it runs like this: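 HCT-116 (wild type), 1,500 cells/well, overnight; compound 2 hr 37C 5% CO2; HDAC-Glo I/II reagent 30 min RT; luminescence readout.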
Experiment [5] can be described thus: qHTS assay to identify small molecule HDAC inhibitors - cell viability counter screen (AID 1259365). Further: nearly all actives have a fitted effect of over 50% in size. Further: potency means the concentration at half of the fitted maximal effect. In outline: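 HCT-116 wild-type, overnight attachment; 2hr drug exposure, 37C; CellTiter-Glo luminescent ATP readout after 30min RT.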
The nature of experiment [6]: qHTS assay to identify small molecule agonists of the sonic hedgehog signaling (Shh) pathway - cell viability counter screen (AID 1259366). Further: nearly all actives have a fitted effect of over 50% in size. Further: potency means the concentration at half of the fitted maximal effect. In short, it runs like this:
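Compounds in DMSO were pin-transferred onto 3T3 Gli1-Luc cells that had settled 4hr; plates then stood 24hr at 37C and 5% CO2. One hour before the end, CellTiter-Fluor was added and fluorescence recorded.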

Experiment [7] is described as follows: qHTS assay to identify small molecule antagonists of the sonic hedgehog signaling (Shh) pathway - cell viability counter screen (AID 1259367). Further: nearly all actives have a fitted effect of over 55% in size. Further: potency means the concentration at half of the fitted maximal effect. In short, it runs like this:
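Viability was read by CellTiter-Fluor fluorescence in the same wells, reagent added 23 hr into compound treatment and incubated 1 hr at 37C. The 3T3 Gli1-Luc reporter cells (2,000/well) received conditioned medium after compound and ran 24 hr.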

Experiment [8] in a line: qHTS assay to identify small molecule agonists of the sonic hedgehog signaling (Shh) pathway (AID 1259368; calls by dose curve;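 further: NIH/3T3-derived 3T3Gli1-Luc cells carrying a stable Gli1-driven firefly luciferase reporter; series mostly up to about 92 µM; nearly all actives have a fitted effect of over 15% in size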). In short, it runs like this:
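Read-out: firefly luciferase luminescence from a Gli1 response element reporter stably integrated in NIH/3T3-derived 3T3Gli1-Luc cells, measured 30 min at room temperature after reagent addition. Compound exposure lasted 24 hr at 37 C, 5% CO2.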

Experiment [9] deals with Estrogen receptor beta (Homo sapiens) (UniProt Q92731). As to the kind of experiment: qHTS assay to identify small molecule antagonists of the estrogen receptor beta (ER-beta) signaling pathway (AID 1259378; active means well fitted inhibition curve with a large enough effect in the signal ratio in the repeat runs, not every such curve was filed as active; the % refers to the signal ratio; further: potency means the concentration at half of the fitted maximal effect). In outline:
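Antagonist mode: compounds added to beta-lactamase reporter HEK293T ER-beta-UAS cells stimulated with E2 (1nM final), 16 hr at 37C. LiveBLAzer B/G FRET substrate, 2 hours room temperature, fluorescence read-out.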

Experiment [10] is described as follows: qHTS assay to identify small molecule agonists of the androgen receptor (AR) signaling pathway in the presence of an antagonist - cell viability counter screen (AID 1259379). Further: nearly all actives have a fitted effect of over 25% in size. Further: potency means the concentration at half of the fitted maximal effect. In outline:
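Viability counter screen: CellTiter-Fluor fluorescence, measured in the same wells as the luciferase read-out. MDA-kb2 cells, 3,000/well, with nilutamide at 3.0uM final and compounds at 15 concentrations, 16 hr at 37C, 0% CO2.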

A short description of experiment [11]: qHTS assay to identify small molecule agonists of the estrogen receptor beta (ER-beta) signaling pathway - cell viability counter screen (AID 1259380). Further: nearly all actives have a fitted effect of over 30% in size. Further: potency means the concentration at half of the fitted maximal effect. In outline:
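Luminescence read-out (CellTiter-Glo, 30 min, room temp) taken in the same wells as the beta-lactamase reporter assay; ER-beta-UAS-bla HEK293T cells exposed to DMSO-dissolved compounds for 16 hr at 37C in 2% charcoal-stripped FBS medium.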

Experiment [12] addresses Androgen receptor (Homo sapiens) (UniProt P10275). Kind of experiment: qHTS assay to identify small molecule agonists of the androgen receptor (AR) signaling pathway in the presence of an antagonist (AID 1259381; calls by dose curve; further: nearly all actives have a fitted effect of over 15% in size). In outline:
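Luciferase read-out (ONE-Glo, 30min room temperature) in MDA-kb2 MMTV-reporter cells; agonist mode run in presence of AR antagonist nilutamide, 3.0uM final. Compounds tested as 15-point series, 16hr exposure at 37C, 0% CO2.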

A short description of experiment [13]: qHTS assay to identify small molecule antagonists of the estrogen receptor beta (ER-beta) signaling pathway - cell viability counter screen (AID 1259382).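 Further: HEK293T cells carrying ER-beta-UAS-bla reporter stimulated with estradiol; series mostly up to about 92 µM; nearly all actives have a fitted effect of over 55% in size.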 In outline:
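Luminescent ATP read-out (CellTiter-Glo, 30 min, RT) taken in the same wells as the bla reporter assay. HEK293T ER-beta-UAS-bla cells in 2% charcoal-stripped FBS were exposed to compounds with 1nM E2 for 16 hr at 37C.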

Experiment [14] has as its target Estrogen receptor (Homo sapiens) (UniProt P03372). As to the kind of experiment: qHTS assay to identify small molecule agonists of the estrogen receptor alpha (ER-alpha) signaling pathway in the presence of an antagonist (AID 1259383; calls by dose curve; further: top concentration of the series differs between compounds; nearly all actives have a fitted effect of over 15% in size). In short, it runs like this: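 Luciferase luminescence (ONE-Glo, 30min at room temperature) measured in VM7Luc4E2 cells after 22hr compound exposure at 15 concentrations, with 10.0nM ICI-182,780 final present; cells express endogenous ER-alpha and carry four EREs upstream of luciferase.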

Experiment [15] in a line: qHTS assay to identify small molecule agonists or antagonists of the thyroid stimulating hormone receptor (TSHR) signaling pathway - wild type cell line counter screen (AID 1259384; calls by dose curve). In outline: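 Counter screen in untransfected Hek293: compounds (15-point titration, triplicate) plus phosphodiesterase inhibitor Ro20-1724 added after 18 h plating; 30 min RT. Intracellular cAMP via competitive d2/cryptate immunoassay, 1 h incubation.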

The target in experiment [16] is Thyrotropin receptor (Homo sapiens) (UniProt P16473). As to the kind of experiment: qHTS assay to identify small molecule antagonists of the thyroid stimulating hormone receptor (TSHR) signaling pathway (AID 1259385; calls by dose curve; further: nearly all actives have a fitted effect of over 20% in size). In outline: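 Antagonist mode: compound-treated TSHR-expressing HEK293 cells were stimulated with 1.5 ng/mL TSH (final) in presence of Ro20-1724 for 30 min at RT. HTRF cAMP detection after 1 h; each compound tested at 15 concentrations, triplicate.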

The nature of experiment [17]: qHTS assay to identify small molecule agonists of the estrogen receptor alpha (ER-alpha) signaling pathway in the presence of an antagonist - cell viability counter screen (AID 1259386).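 Further: cells exposed to compounds for 22 h at 37 °C before the viability read; nearly all actives have a fitted effect of over 30% in size.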 Further: potency means the concentration at half of the fitted maximal effect. In outline:
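Read-out: CellTiter-Fluor fluorescence after 1hr reagent incubation, measured in the same wells as the luciferase readout. VM7Luc4E2 cells were exposed to 15 compound concentrations with 10.0nM ICI-182,780 for 22hr at 37C.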

The nature of experiment [18]: qHTS assay to identify small molecule antagonists of the sonic hedgehog signaling (Shh) pathway (AID 1259369; calls by dose curve; further: nearly all actives have a fitted effect of over 45% in size; further: potency means the concentration at half of the fitted maximal effect). In outline:
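Luminescence readout: firefly Luc under Gli1 response element in 3T3Gli1-Luc cells (NIH/3T3 clone). Antagonist mode, stimulation by conditioned medium; compound exposure 24hr at 37 C, 5% CO2.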

In experiment [19] the target is Estrogen receptor beta (Homo sapiens) (UniProt Q92731). As to the kind of experiment: qHTS assay to identify small molecule agonists of the estrogen receptor beta (ER-beta) signaling pathway (AID 1259377; active means well fitted activation curve with a large enough effect in the signal ratio in the repeat runs, not every such curve was filed as active; the % refers to the signal ratio). In outline:
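qHTS in ER-beta-UAS-bla HEK293T cells: 6 hr settling, then 16 hr compound at 37C, then LiveBLAzer substrate 2 h at RT before fluorescence reading.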

Chain of Thyrotropin receptor (Homo sapiens) (P16473 whole entry, looked up): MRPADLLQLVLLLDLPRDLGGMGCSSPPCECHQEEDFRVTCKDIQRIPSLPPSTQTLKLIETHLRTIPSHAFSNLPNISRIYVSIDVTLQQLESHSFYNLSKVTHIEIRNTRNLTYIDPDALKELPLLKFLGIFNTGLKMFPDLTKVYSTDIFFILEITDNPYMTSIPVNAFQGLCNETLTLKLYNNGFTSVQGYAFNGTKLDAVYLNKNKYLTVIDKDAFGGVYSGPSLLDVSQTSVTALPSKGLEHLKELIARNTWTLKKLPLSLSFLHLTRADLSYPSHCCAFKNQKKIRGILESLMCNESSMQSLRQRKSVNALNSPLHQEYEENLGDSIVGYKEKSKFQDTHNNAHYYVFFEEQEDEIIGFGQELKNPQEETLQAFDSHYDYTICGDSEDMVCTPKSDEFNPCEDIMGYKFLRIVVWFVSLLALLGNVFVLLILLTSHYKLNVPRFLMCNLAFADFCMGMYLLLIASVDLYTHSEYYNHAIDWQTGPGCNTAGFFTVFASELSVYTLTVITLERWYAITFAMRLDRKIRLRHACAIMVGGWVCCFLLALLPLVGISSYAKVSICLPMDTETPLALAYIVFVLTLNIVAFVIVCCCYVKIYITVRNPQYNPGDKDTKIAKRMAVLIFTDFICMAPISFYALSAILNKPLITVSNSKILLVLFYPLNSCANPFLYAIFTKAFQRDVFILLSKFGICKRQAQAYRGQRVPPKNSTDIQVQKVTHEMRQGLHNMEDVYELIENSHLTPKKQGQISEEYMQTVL
Chain of Estrogen receptor (Homo sapiens) (P03372 whole entry, looked up): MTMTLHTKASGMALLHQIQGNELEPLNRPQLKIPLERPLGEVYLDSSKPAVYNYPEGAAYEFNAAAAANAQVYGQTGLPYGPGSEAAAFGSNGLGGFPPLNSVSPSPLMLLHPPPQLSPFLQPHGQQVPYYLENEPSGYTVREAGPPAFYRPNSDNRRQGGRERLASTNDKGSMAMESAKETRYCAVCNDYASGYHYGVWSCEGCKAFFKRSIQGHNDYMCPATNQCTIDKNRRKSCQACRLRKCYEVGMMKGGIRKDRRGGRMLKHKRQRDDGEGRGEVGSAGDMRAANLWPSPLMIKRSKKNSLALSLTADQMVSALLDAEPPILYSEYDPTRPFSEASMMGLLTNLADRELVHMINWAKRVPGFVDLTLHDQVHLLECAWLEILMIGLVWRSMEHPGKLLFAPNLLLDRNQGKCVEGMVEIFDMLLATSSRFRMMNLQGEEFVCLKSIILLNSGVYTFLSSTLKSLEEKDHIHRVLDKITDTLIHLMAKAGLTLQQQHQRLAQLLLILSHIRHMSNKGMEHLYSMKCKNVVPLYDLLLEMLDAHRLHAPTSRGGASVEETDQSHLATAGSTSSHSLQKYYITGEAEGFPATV
Chain of Androgen receptor (Homo sapiens) (P10275 whole entry, looked up): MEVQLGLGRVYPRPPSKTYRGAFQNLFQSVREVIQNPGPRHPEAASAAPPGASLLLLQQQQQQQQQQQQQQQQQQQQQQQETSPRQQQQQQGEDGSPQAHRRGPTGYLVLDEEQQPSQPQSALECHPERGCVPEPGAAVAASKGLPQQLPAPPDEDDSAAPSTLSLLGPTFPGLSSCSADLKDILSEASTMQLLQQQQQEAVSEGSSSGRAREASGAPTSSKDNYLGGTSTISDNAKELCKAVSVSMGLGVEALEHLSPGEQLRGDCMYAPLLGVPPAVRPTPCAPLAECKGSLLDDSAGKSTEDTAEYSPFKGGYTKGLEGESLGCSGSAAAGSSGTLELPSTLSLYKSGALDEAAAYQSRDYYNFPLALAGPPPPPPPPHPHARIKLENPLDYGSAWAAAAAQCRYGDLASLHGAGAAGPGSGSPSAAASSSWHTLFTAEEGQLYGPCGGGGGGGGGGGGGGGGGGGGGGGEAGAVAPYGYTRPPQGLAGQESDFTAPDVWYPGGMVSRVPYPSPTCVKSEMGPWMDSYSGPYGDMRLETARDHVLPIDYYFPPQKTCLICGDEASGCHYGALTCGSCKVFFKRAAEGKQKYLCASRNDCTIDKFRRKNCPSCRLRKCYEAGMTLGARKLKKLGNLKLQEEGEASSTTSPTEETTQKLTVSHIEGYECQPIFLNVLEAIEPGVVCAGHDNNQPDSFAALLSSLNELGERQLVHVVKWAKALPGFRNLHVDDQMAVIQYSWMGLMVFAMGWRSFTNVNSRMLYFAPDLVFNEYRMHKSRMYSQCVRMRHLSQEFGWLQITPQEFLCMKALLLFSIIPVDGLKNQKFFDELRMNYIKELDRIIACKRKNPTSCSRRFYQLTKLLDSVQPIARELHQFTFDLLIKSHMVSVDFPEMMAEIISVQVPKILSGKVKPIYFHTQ
Chain of Estrogen receptor beta (Homo sapiens) (Q92731 whole entry, looked up): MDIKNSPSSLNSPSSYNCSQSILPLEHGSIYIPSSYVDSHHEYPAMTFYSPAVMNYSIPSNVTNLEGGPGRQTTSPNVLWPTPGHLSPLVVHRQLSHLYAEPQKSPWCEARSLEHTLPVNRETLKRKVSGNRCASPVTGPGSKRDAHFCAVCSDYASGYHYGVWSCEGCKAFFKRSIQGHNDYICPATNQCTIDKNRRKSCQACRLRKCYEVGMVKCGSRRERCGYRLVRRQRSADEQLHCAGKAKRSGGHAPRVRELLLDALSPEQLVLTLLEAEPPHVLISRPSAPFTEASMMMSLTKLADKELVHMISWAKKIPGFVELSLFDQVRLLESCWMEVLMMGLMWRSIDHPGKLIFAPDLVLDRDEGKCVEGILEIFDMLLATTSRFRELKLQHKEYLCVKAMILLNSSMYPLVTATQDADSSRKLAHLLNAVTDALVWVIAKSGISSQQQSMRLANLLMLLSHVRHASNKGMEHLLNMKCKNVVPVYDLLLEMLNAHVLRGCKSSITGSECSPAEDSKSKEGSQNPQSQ

For `Cc1ccc(O)cn1`, the Potency result in experiment [1], in [2], in [3], in experiment [4], in experiment [5] and in experiment [6] was “inactive” each time. The Potency result in [7], in experiment [8], in [9], in [10], in experiment [11] and in [12] was “inactive” each time. Further, the Potency result in experiment [13], in [14], in experiment [16] and in [17] was “inactive” in each case. Further, the call in experiment [15] was inactive.

Take `Oc1cc2ccccc2cc1O`: the Potency entry in [1], in experiment [3], in experiment [4], in experiment [5], in experiment [6] and in experiment [7] was “inactive” throughout. The Potency result in experiment [8], in [10], in experiment [12], in experiment [13], in experiment [14] and in experiment [16] was “inactive” throughout. Moreover, the Potency entry in experiment [17] was “inactive”. In experiment [2], the Potency is 30.6 µM (active). Also, the call in [15] was inactive.

With `c1ccc(Sc2ccccc2)cc1`, the Potency entry in [1], in experiment [2], in experiment [3], in [4], in experiment [6] and in experiment [8] was “inactive” in each case. Further, the Potency entry in [10], in experiment [11], in [12], in experiment [13], in experiment [14] and in experiment [16] was “inactive” throughout. For the same compound, the Potency result in [17] is “inactive”. Moreover, the Potency in experiment [18] is 27.3 µM (active). In addition, the compound was called inactive in [15].

Take `CCN=C1C=CC(=C(c2ccc(N(CC)CC)cc2)c2ccc(N(CC)CC)cc2)c2ccccc21`: the Potency in [1] was 2.71 µM (active); in experiment [2], 0.608 µM (active); in experiment [3] it was 0.682 µM (active); in experiment [4], 27.1 µM (active); in experiment [5] it was 34.2 µM (active); in experiment [6], 21.6 µM (active). Further, the Potency in experiment [7] was 24.2 µM (active); in experiment [18] it was 0.0963 µM (active); in experiment [10] it was 2.16 µM (active); in experiment [11], 27.1 µM (active); in experiment [17], 9.63 µM (active). Further, the Potency entry in [8], in experiment [12] and in [14] was “inactive” each time.

Regarding `Clc1cccnc1`, the Potency result in [1], in [2], in [3], in experiment [4], in experiment [5] and in experiment [6] was “inactive” in each case. The Potency entry in experiment [8], in experiment [18], in experiment [10], in experiment [11], in experiment [12] and in experiment [13] was “inactive” each time. Also, the Potency entry in [14], in experiment [16] and in [17] was “inactive” each time. The outcome in experiment [15] was inactive.

Regarding `C=C1C(C)(C)[C@@]2(Cl)C(Cl)[C@]1(Cl)C(Cl)(Cl)C2(Cl)Cl` (stereo partly drawn), the Potency result in experiment [1], in [3], in experiment [4], in experiment [5], in [7] and in [8] was “inactive” each time. For the same compound, the Potency result in experiment [12], in [14] and in experiment [16] was “inactive” in each case. Further, the Potency in [2] was 60 µM (active); in [18] it was 21.3 µM (active); in experiment [9] it was 30.1 µM (active); in experiment [11], 60 µM (active). In experiment [15], the outcome was inactive.

`c1cc[nH]c1`: the Potency result in experiment [1], in experiment [2], in [3], in [4], in experiment [5] and in experiment [6] was “inactive” throughout. Also, the Potency result in [7], in experiment [8], in [18], in [10], in experiment [11] and in experiment [13] was “inactive” throughout. Moreover, the Potency result in experiment [14] and in experiment [16] was “inactive” each time. In addition, in experiment [15], the compound was classed as inactive.

For the compound `Cc1cccc(C)n1`, the Potency entry in experiment [1], in [2], in experiment [3], in [4], in [5] and in experiment [6] was “inactive” each time. The Potency result in experiment [8], in experiment [18], in experiment [19], in [9], in experiment [10] and in experiment [11] was “inactive” each time. Further, the Potency result in [12], in [13], in experiment [14] and in experiment [16] was “inactive” each time. The compound was classed as inactive in experiment [15].

For `OCCCCl`, the Potency result in [1], in experiment [2], in experiment [3], in experiment [4], in experiment [5] and in [6] was “inactive” throughout. Besides, the Potency result in experiment [8], in experiment [18], in experiment [10], in experiment [11], in experiment [12] and in experiment [14] was “inactive” throughout. The Potency entry in experiment [16] and in [17] was “inactive” in each case. In experiment [15], the result was inactive.
